An excerpt weighted towards active compounds, which were near 12% of everything screened.
HP1b binding inh – HTS for Inhibitors of HP1-beta Chromodomain Interactions with Methylated Histone Tails; AlphaScreen HP1-beta / biotin-H3K9me3 peptide binding; Potency, µM (doses to about 114 µM), without a hit: at the highest dose activity change, negative = inhibition, usual class: inhibitors; 390,000 tested, 0.56% active; further: potency means the concentration at half of the fitted maximal effect; nearly all actives have a fitted effect of over 70% in size
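Compound inhibition of the preformed complex between 50 nM HP1-beta and 50 nM biotinylated H3K9me3 peptide was read by AlphaScreen. Buffer was PBS pH 7.4 with 0.01% Tween-20. Incubations ran 30 min at room temperature, with 10 ug/mL donor/acceptor beads.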
BAZ2B inh – qHTS Assay for Inhibitors of BAZ2B; AlphaScreen BAZ2B-H3K14Ac peptide displacement; Bromodomain adjacent to zinc finger domain protein 2B (Homo sapiens), Q9UIF8; 360,000 tested, 4.4% active; Potency, µM (titrated, usually from 114 µM), without a hit: at the top dose activity change, negative = inhibition, most hits filed as inhibitors; further: potency means the concentration at half of the fitted maximal effect; on the % scale 0 is the no-effect control and ±100 the full control effect; nearly all actives have a fitted effect of over 60% in size
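Complex of BAZ2B and biotin-H3K14Ac (50 nM apiece) forms over 30 min at RT, then faces library compounds up to 110 uM for another 30 min; AlphaScreen beads added, 20 min dark incubation, luminescence read.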
PI5P4K alpha inh – qHTS for Inhibitors of phosphatidylinositol 5-phosphate 4-kinase (PI5P4K); max response, %; 330,000 tested, 1.2% active; PI5P4Kalpha enzyme, ADP-Glo luminescence, 60 min; active compounds read low; Phosphatidylinositol 5-phosphate 4-kinase type-2 alpha (Homo sapiens), P48426; active means max response of -50% or lower; inconclusive means between -30% and -50%; inactive means -30% or higher; further: value at the top dose of about 77 µM; on the % scale 0 is the no-effect control and ±100 the full control effect
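Luminescence from ADP-Glo served as readout of PI5P4Kalpha activity in a qHTS format. Reaction: enzyme, substrate, compound, ATP at 5 microM final, 60 min at RT.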
PLK1 PBD block – qHTS for Inhibitors of PLK1-PDB (polo-like kinase 1 - polo-box domain): Primary Screen. Plk1 PBD binding of FITC phosphopeptide, fluorescence polarization. 360,000 tested, 2.8% active. Serine/threonine-protein kinase PLK1 (Homo sapiens), P53350. Potency, µM, for the others: max response, negative = inhibition, most hits filed as inhibitors; further: potency means the concentration at half of the fitted maximal effect; series mostly up to about 57 µM; on the % scale 0 is the no-effect control and ±100 the full control effect; nearly all actives have a fitted effect of over 65% in size
Target sequence (P53350 whole entry, looked up, the tested form may be a part): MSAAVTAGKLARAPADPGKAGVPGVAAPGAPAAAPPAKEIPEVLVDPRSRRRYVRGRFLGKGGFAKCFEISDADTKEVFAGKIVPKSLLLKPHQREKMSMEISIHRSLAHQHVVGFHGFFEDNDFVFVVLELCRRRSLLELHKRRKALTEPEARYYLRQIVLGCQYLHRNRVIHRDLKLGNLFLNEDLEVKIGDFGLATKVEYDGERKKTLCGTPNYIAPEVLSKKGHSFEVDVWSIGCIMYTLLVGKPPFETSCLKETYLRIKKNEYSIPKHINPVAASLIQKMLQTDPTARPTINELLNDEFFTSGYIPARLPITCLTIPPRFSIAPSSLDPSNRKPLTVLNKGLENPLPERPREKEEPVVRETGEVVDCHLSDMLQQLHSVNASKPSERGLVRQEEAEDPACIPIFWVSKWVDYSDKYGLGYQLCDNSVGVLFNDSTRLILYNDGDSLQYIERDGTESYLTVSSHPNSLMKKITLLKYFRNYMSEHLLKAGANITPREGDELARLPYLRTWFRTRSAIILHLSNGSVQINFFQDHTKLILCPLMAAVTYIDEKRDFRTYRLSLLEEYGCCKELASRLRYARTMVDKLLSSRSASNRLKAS
G9a inh – qHTS Assay for Inhibitors of Histone Lysine Methyltransferase G9a | Histone-lysine N-methyltransferase EHMT2 (Homo sapiens), Q96KQ7 | G9a H3K9 monomethylation, AlphaScreen, 2 h | Potency, µM (highest dose often 102 µM), for inactives: at the highest dose activity, negative = inhibition, hits mostly inhibitors | 350,000 tested, 8.8% active | AID 504332, 2011; further: potency means the concentration at half of the fitted maximal effect; on the % scale 0 is the no-effect control and ±100 the full control effect; nearly all actives have a fitted effect of over 75% in size
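Methyltransferase reactions run at room temperature for 2 h (20 nM enzyme, 500 nM biotin-H3K9 peptide, 20 uM SAM) after a 15 min compound preincubation; product detected by AlphaScreen beads and anti-H3K9me1 antibody.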
JMJD2A Tudor inh – qHTS Assay for Inhibitors of JMJD2A-Tudor Domain; Lysine-specific demethylase 4A (Homo sapiens), O75164; AlphaScreen JMJD2A-Tudor / H3K4me3 peptide binding; Potency, µM (series often up to 114 µM), inactives show at the top dose activity change, negative = inhibition, usual class: inhibitors; 390,000 tested, 4.4% active; further: potency means the concentration at half of the fitted maximal effect; on the % scale 0 is the no-effect control and ±100 the full control effect; nearly all actives have a fitted effect of over 50% in size
* hit, by the source's call; ? = inconclusive; · = no result shown; [ ] = remark or other dose. Unless noted, the call rests on the fitted dose curve; in most records, active means well fitted curve in the direction sought with a large enough effect; inconclusive means small, poorly fitted or top-dose-only effect, or another doubt; inactive means no such curve, though single readings can be large; an effect the other way counts as inactive or inconclusive.

SMILES	HP1b binding inh	BAZ2B inh	PI5P4K alpha inh	PLK1 PBD block	G9a inh	JMJD2A Tudor inh
CCOc1ccc(CCNC(=O)CCCc2nnc3n(CC)c(=O)c4sccc4n23)cc1OCC	36%	7%	·	·	12%[59 µM]	3%
COc1ccc(OC)c(C2Nc3c(C)cc(C)cc3-c3cc(C)nn32)c1 (stereo not drawn)	-15%	?	·	·	-37%[59 µM]	?
O=C(NC1CCCc2ccccc21)c1cc(Cl)ccn1 (stereo not drawn)	3%	2%	-4	-12%	25µM*	30%
O=C(NCc1ccccc1C(F)(F)F)c1cccc2c1C(=O)c1ccc(N3CCC(N4CCCCC4)CC3)cc1S2(=O)=O	·	·	-8	7%	·	·
CCOc1cc(N2CCOCC2)c(OCC)cc1NC(=O)c1ccccc1N1CCCC1=O	·	·	4	0%	·	·
COc1cc(-c2n[nH]c(=S)n2C(C)c2ccccc2)cc(OC)c1OC (stereo not drawn)	32%	-1%	-6	1%	·	13µM*
Cc1ccc(S(=O)(=O)N2CCN(c3nc(-c4ncco4)nc4ccccc34)CC2)cc1	1%	·	·	·	·	-35%
COc1ccc(C2Nc3ccccc3C(=O)N2NC(C)=O)cc1OC (stereo not drawn)	35%	-10%	-3	-4%	-5%	-2%
COc1ccc(-c2cc(-c3ccc(O)cc3)nc(N)c2C#N)cc1	68%	9%	-7	-2%	-4%[0.501 µM]	12%
Cc1ccccc1NC(=O)c1c(C)[nH]c(=S)c(C#N)c1-c1ccc(Cl)cc1	18%	-4%	?	-21%	?	-6%
CCc1sc(C(=O)N2CCN(c3ccc(F)cc3)CC2)cc1C	37%	-21%	14	-7%	6%	-20%
CCCc1[nH][nH]c(=O)c1C(c1ccc(Br)cc1)C(C#N)C#N (stereo not drawn)	12%	-32%	·	6µM*	?	-33%
CS(=O)(=O)C1=NSC2=NC(=O)/C(=C\c3cccn3-c3ccc(Cl)cc3)C(=N)N21	?	40µM*	-81*	21µM*	45µM*	45µM*
O=C(NCC(c1ccco1)N1CCN(c2ccccc2)CC1)C(=O)NC1CC1 (stereo not drawn)	18%	-4%	-6	-7%	-43%	-11%
COc1ccc(N2CCC(CNC(=S)Nc3cc(C)cc(C)c3)C2)cc1 (stereo not drawn)	16µM*	3.2µM*	4	-15%	?	20µM*
O=S(=O)(c1ccc(-c2csc(=Nc3ccc(OC(F)(F)Cl)cc3)n2CCCO)cc1)N1CCCC1	-27%	89µM*	·	·	1µM*	?
Cc1cccc(CNC(=O)CCCn2c(=O)c3cccn3c3ccc(F)cc32)c1	63%	-2%	·	·	23%[59 µM]	1%
CCOc1c(Cl)cc(CNc2ccc3[nH]c(=O)[nH]c3c2)cc1OC	-13%	-31%	·	·	3.5µM*	?
COc1ccccc1CNC(=O)CNCCc1ccc(OC)c(OC)c1	?	50µM*	-1	-4%	·	22µM*
Cc1ccc(C(NC(=O)C2CCN(Cc3ccc(Oc4ccccc4)cc3)CC2)c2ccccn2)cc1 (stereo not drawn)	·	·	-4	-7%	·	·
N#C/C(=C/c1ccc(N2CCOCC2)o1)C(=O)NC1CCCCC1	26%	?	2	56%	·	-12%
CN(CC(=O)Nc1ccc(F)c(F)c1F)C(=O)Cc1ccc(S(=O)(=O)N2CCOCC2)s1	27%	·	2	4%	·	12%
O=S(=O)(c1ccc(Cl)cc1)c1nc(-c2ccccc2F)oc1NCCCN1CCOCC1	-16%	?	1	-4%	79µM*	?
CCOC(=O)c1c(NC(=S)Nc2ccccc2)sc(C)c1C	-25%	3%	·	27µM*	?	-6%

Screens: PubChem, National Center for Advancing Translational Sciences (NCATS)
